The values below come from PubChem BioAssay (Tox21).

Results filed as inconclusive are left out. The source made the active and inactive calls. Unless noted, the call rests on the fitted dose curve; in most records, active means well fitted curve in the direction sought with a large enough effect in the repeat runs; inconclusive means weak or mixed curves; inactive means no such curve, though single readings can be large; an effect the other way counts as inactive or inconclusive.

For assay [1], the target named is Estrogen receptor beta (Homo sapiens) (UniProt Q92731). Nature of the assay: qHTS assay to identify small molecule antagonists of the estrogen receptor beta (ER-beta) signaling pathway (AID 1259378; active means well fitted inhibition curve with a large enough effect in the signal ratio in the repeat runs, not every such curve was filed as active; the % refers to the signal ratio). In outline: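 ER-beta-UAS-bla HEK293T cells in 2% charcoal-stripped FBS medium treated with compound plus 1nM final 17-beta-estradiol for 16 hr at 37C. Beta-lactamase reporter read by FRET substrate fluorescence after 2 hours at room temperature.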
(Quantitative high-throughput screening tests each substance at several concentrations.)

Assay [2] in a line: qHTS assay to identify small molecule agonists of the androgen receptor (AR) signaling pathway in the presence of an antagonist - cell viability counter screen (AID 1259379).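 Further: MDA-kb2 human breast cancer cells carrying an MMTV luciferase reporter; series mostly up to about 92 µM; nearly all actives have a fitted effect of over 25% in size.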 In outline: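 MDA-kb2 viability measured by CellTiter-Fluor fluorescence in the same wells as the luciferase signal; nilutamide 3.0uM final; 15-point compound titration; 16 hr at 37C.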
Assay [3] is described as follows: qHTS assay to identify small molecule agonists of the estrogen receptor beta (ER-beta) signaling pathway - cell viability counter screen (AID 1259380). Further: nearly all actives have a fitted effect of over 30% in size. Further: potency means the concentration at half of the fitted maximal effect. In outline: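 Measured: luminescence from CellTiter-Glo after 30 min at room temperature, added to wells already read for the LiveBLAzer FRET reporter (2 hr substrate); ER-beta-UAS-bla HEK293T cells had 16 hr compound treatment at 37C, 5% CO2.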

Assay [4] in a line: qHTS assay to identify small molecule antagonists of the estrogen receptor beta (ER-beta) signaling pathway - cell viability counter screen (AID 1259382). Further: nearly all actives have a fitted effect of over 55% in size. Further: potency means the concentration at half of the fitted maximal effect. In outline: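 Readout: luminescence, CellTiter-Glo, same wells as bla assay. System: ER-beta-UAS-bla GripTite HEK293T, 2% charcoal-stripped FBS. Exposure: compounds plus 1nM 17-beta-estradiol, 16 hr, 37C.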
The target of assay [5] is Thyrotropin receptor (Homo sapiens) (UniProt P16473). Nature of the assay: qHTS assay to identify small molecule antagonists of the thyroid stimulating hormone receptor (TSHR) signaling pathway (AID 1259385; calls by dose curve; further: nearly all actives have a fitted effect of over 20% in size; further: potency means the concentration at half of the fitted maximal effect). In outline:
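TSHR-HEK293 cells (800/well) plated 18 h, then compounds with Ro20-1724 and TSH at 1.5 ng/mL final, 30 min at room temperature. cAMP quantified by HTRF (cAMP-d2/anti-cAMP-cryptate, 1 h); 15 concentrations in triplicate.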

A short description of assay [6]: qHTS assay to identify small molecule agonists of the estrogen receptor alpha (ER-alpha) signaling pathway in the presence of an antagonist - cell viability counter screen (AID 1259386).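 Further: cells exposed to compounds for 22 h at 37 °C before the viability read; nearly all actives have a fitted effect of over 30% in size.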 Further: potency means the concentration at half of the fitted maximal effect. In outline: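 The test measures whether compounds kill ER-alpha reporter cells (VM7Luc4E2) under antagonist co-treatment (ICI-182,780, 10.0nM). Fluorescence from CellTiter-Fluor is read after a 22hr exposure.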

In assay [7] the target is Progesterone receptor (Homo sapiens) (UniProt P06401). Nature of the assay: qHTS assay to identify small molecule agonists of the progesterone receptor (PR) signaling pathway (AID 1346784; calls by dose curve; further: nearly all actives have a fitted effect of over 30% in size). In outline:
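Compounds were tested for PR agonism in HEK 293T cells bearing a beta-lactamase gene under UAS control. Treatment lasted 16 hr at 37C; signal came from fluorescence of a FRET substrate.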

For assay [8] the target is unchanged. Kind of assay: qHTS assay to identify small molecule antagonists of the progesterone receptor (PR) signaling pathway (AID 1346795; active means well fitted inhibition curve with a large enough effect in the signal ratio in the repeat runs, not every such curve was filed as active; the % refers to the signal ratio). In outline: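 In HEK293T cells bearing the PR-UAS-bla reporter, compound effects on promegestone-driven (1 nM) beta-lactamase expression are assessed after 16 hr using a fluorescent FRET substrate incubated 2 hr at room temperature.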

Assay [9] in a line: qHTS assay to identify small molecule antagonists of the progesterone receptor (PR) signaling pathway - cell viability counter screen (AID 1346798). Further: nearly all actives have a fitted effect of over 50% in size. Further: potency means the concentration at half of the fitted maximal effect. In outline: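 Following a 4 hr attachment, PR-UAS-bla HEK293T cells in charcoal-stripped FBS medium were exposed to compounds with R5020 for 16 hr; CellTiter-Glo was added and luminescence read after 30 min at room temperature.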

Assay [10] is described as follows: qHTS assay to identify small molecule antagonists of the TGF-beta/Smad signaling pathway - cell viability counter screen (AID 1346824). Further: nearly all actives have a fitted effect of over 50% in size. In outline:
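SBE-bla HEK 293T cells, incubated overnight, then compound plus 0.25 ng/mL TGF-beta1 (stock added) for 5 hr at 37 C. Viability was read in the same wells by CellTiter-Glo luminescence after 30 min at room temperature.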

Assay [11] in a line: qHTS assay to identify small molecule agonists of the TGF-beta/Smad signaling pathway - cell viability counter screen (AID 1346829). Further: top concentration of the series differs between compounds; nearly all actives have a fitted effect of over 45% in size. In outline: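 Compound-treated SBE-bla HEK 293T cells (5 hr, 37 C) were assessed for viability with CellTiter-Glo in parallel with the reporter read.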
The nature of assay [12]: qHTS assay to identify small molecule agonists of the TGF-beta/Smad signaling pathway (AID 1346859; active means well fitted activation curve with a large enough effect in the signal ratio in the repeat runs, not every such curve was filed as active; the % refers to the signal ratio; further: series mostly up to about 77 µM). In outline:
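Each well held 4,000 SBE-bla HEK 293T cells incubated overnight before compound addition; 5 hr later the cleavable FRET substrate went on for 2 hr at room temperature, and fluorescence was read at two emissions.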

Assay [13] deals with Thyrotropin-releasing hormone receptor (Homo sapiens) (UniProt P34981). Nature of the assay: qHTS assay to identify small molecule antagonists of the thyrotropin-releasing hormone receptor (TRHR) signaling pathway (AID 1346877; active means well fitted inhibition curve with a large enough effect in the repeat runs, not every such curve was filed as active; further: series mostly up to about 51 µM). In outline: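 Overnight-plated (18 h, 37 °C) HEK293 cells expressing TRHR were dye-loaded 2 h, treated with compound, then stimulated with TRH at 1 nM final. Fluorescence intensity was captured every second for 3 min.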

The target in assay [14] is Estrogen receptor beta (Homo sapiens) (UniProt Q92731). Nature of the assay: qHTS assay to identify small molecule agonists of the estrogen receptor beta (ER-beta) signaling pathway (AID 1259377; active means well fitted activation curve with a large enough effect in the signal ratio in the repeat runs, not every such curve was filed as active; the % refers to the signal ratio). In outline:
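Read-out: beta-lactamase FRET fluorescence. Cell line: ER-beta-UAS-bla HEK293T in 2% charcoal-stripped FBS. Exposure: 16 hr at 37C. Substrate step: 2 h at room temperature.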

In assay [15] the target is Thyrotropin-releasing hormone receptor (Homo sapiens) (UniProt P34981). Nature of the assay: qHTS assay to identify small molecule agonists of the thyrotropin-releasing hormone receptor (TRHR) signaling pathway (AID 1346891; calls by dose curve; further: series mostly up to about 58 µM). In outline: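 Screening of agonists relied on calcium signalling in HEK293 cells expressing human TRHR: dye loading 2 h at 37 °C preceded compound addition and a 3-min fluorescence time course.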

For assay [16], the target named is Androgen receptor (Homo sapiens) (UniProt P10275). Kind of assay: qHTS assay to identify small molecule agonists of the androgen receptor (AR) signaling pathway in the presence of an antagonist (AID 1259381; calls by dose curve; further: nearly all actives have a fitted effect of over 15% in size). In outline: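 Luminescent ONE-Glo read, 30min at room temperature, follows 16hr compound exposure (15 concentrations) of MDA-kb2 cells at 37C, 0% CO2, with nilutamide added at 3.0uM final.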

Assay [17] addresses Estrogen receptor (Homo sapiens) (UniProt P03372). Kind of assay: qHTS assay to identify small molecule agonists of the estrogen receptor alpha (ER-alpha) signaling pathway in the presence of an antagonist (AID 1259383; calls by dose curve; further: top concentration of the series differs between compounds; nearly all actives have a fitted effect of over 15% in size). In outline: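 Quantitative HTS confirmation: compounds titrated at 15 concentrations onto estrogen-deprived VM7Luc4E2 cells carrying a four-ERE luciferase construct, with ICI-182,780 present at 10.0nM final. Signal is luminescence after 22hr exposure.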

Assay [18] is described as follows: qHTS assay to identify small molecule agonists or antagonists of the thyroid stimulating hormone receptor (TSHR) signaling pathway - wild type cell line counter screen (AID 1259384; calls by dose curve; further: potency means the concentration at half of the fitted maximal effect). In outline: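 Wild-type Hek293 cells, 800/well, 18 h at 37C, then compound with Ro20-1724 for 30 min RT. cAMP by HTRF (cAMP-d2/anti-cAMP cryptate), 1 h RT, fluorescence read. 15 concentrations, triplicates.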

Assay [19] can be described thus: qHTS assay to identify small molecule agonists of the progesterone receptor (PR) signaling pathway - cell viability counter screen (AID 1346799; calls by dose curve; further: nearly all actives have a fitted effect of over 45% in size; further: potency means the concentration at half of the fitted maximal effect). In outline:
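Here, 3,000 PR-UAS-bla HEK293T cells per well were treated with compounds for 16 hr after a 6 hr preincubation at 37C and 5% CO2; cell viability is the CellTiter-Glo luminescence signal.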

Chain of Thyrotropin receptor (Homo sapiens) (P16473 whole entry, looked up): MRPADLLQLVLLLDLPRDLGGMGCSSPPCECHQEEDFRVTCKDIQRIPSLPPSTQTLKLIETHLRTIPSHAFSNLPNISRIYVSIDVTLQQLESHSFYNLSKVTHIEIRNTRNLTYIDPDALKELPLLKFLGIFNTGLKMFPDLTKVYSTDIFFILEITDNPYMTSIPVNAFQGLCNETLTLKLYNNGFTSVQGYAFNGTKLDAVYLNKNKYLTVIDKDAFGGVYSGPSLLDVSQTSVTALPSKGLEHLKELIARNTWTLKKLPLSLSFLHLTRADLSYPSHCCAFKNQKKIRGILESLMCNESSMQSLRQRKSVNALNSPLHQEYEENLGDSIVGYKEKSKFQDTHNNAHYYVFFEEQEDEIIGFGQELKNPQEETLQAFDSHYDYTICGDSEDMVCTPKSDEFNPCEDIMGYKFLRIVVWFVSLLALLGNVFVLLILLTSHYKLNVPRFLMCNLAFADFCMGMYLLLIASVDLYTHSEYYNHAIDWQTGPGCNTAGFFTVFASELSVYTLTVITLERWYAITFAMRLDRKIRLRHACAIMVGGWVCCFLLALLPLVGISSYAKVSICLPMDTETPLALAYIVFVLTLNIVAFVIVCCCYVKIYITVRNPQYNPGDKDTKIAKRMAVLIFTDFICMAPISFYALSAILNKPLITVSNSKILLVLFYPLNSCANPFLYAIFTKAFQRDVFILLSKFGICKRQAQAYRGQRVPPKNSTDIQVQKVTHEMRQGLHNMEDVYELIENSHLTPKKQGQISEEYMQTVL
Chain of Estrogen receptor (Homo sapiens) (P03372 whole entry, looked up): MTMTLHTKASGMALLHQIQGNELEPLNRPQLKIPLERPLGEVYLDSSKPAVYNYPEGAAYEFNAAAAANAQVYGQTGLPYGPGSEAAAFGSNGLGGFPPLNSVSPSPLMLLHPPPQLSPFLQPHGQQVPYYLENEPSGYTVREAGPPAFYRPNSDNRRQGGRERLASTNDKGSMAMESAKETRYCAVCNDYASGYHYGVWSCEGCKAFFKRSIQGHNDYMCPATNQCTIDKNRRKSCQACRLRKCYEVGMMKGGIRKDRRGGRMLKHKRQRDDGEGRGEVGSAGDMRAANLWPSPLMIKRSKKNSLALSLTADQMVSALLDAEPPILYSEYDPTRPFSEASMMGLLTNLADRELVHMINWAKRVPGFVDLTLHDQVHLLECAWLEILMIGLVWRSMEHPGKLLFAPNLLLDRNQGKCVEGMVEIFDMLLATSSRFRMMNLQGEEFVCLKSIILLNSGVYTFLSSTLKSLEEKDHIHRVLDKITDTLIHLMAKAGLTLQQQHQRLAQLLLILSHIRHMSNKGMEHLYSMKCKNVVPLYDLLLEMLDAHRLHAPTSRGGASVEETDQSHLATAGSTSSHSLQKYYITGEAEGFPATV
Chain of Progesterone receptor (Homo sapiens) (P06401 whole entry, looked up): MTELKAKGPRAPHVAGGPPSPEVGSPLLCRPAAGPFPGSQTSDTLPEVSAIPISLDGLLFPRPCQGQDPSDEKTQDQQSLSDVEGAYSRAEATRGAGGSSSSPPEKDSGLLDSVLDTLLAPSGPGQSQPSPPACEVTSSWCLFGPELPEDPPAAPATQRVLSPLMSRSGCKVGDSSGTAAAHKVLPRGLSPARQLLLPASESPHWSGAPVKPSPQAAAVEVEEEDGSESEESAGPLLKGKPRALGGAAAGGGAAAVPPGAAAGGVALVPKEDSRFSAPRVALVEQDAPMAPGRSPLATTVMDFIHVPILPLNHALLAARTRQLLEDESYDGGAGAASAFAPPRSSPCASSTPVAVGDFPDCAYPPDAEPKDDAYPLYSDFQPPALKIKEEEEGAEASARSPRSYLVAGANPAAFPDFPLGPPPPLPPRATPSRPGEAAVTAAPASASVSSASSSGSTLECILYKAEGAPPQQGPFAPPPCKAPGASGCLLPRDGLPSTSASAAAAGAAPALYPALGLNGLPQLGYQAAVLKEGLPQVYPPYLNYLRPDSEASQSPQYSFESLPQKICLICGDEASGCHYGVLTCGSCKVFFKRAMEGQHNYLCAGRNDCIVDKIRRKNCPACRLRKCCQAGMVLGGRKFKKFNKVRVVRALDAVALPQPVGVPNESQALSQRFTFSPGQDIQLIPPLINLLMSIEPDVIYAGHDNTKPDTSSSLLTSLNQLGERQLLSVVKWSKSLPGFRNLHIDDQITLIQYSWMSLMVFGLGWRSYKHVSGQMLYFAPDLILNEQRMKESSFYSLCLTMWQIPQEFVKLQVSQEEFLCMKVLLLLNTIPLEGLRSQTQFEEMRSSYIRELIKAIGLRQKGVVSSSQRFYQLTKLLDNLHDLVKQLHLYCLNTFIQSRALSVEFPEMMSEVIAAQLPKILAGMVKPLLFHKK
Chain of Thyrotropin-releasing hormone receptor (Homo sapiens) (P34981 whole entry, looked up): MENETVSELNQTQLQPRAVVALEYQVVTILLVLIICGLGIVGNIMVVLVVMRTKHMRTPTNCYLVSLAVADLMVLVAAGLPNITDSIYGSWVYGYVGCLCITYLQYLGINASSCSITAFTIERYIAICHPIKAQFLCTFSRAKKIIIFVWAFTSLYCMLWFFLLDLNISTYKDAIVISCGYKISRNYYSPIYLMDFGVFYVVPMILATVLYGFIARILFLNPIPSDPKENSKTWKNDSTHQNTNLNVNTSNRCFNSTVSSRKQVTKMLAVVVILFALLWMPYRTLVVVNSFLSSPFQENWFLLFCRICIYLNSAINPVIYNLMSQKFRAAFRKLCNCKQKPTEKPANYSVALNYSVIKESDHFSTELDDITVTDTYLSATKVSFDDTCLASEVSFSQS
Chain of Androgen receptor (Homo sapiens) (P10275 whole entry, looked up): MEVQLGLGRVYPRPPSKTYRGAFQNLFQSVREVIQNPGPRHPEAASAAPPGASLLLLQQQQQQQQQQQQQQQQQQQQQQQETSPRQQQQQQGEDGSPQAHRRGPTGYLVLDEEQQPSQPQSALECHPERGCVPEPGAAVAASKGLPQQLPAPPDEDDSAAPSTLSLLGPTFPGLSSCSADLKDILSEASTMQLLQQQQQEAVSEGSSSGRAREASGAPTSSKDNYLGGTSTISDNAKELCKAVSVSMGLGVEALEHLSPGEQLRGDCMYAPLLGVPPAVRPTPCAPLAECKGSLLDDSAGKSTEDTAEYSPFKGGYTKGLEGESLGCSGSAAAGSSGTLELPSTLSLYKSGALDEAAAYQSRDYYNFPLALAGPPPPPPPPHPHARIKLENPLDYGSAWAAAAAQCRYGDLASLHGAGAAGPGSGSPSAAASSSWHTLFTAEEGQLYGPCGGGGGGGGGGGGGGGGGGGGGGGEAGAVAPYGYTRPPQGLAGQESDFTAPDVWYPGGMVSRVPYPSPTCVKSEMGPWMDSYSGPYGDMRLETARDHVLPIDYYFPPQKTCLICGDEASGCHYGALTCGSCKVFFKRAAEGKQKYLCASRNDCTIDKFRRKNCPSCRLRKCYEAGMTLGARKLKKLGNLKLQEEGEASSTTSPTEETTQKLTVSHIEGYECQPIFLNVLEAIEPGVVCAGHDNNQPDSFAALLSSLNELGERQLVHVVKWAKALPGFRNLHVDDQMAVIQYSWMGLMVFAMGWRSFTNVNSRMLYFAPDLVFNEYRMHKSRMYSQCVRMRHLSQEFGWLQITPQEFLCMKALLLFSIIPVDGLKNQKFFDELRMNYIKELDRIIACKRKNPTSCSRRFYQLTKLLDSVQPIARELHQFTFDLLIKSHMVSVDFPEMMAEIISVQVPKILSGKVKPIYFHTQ
Chain of Estrogen receptor beta (Homo sapiens) (Q92731 whole entry, looked up): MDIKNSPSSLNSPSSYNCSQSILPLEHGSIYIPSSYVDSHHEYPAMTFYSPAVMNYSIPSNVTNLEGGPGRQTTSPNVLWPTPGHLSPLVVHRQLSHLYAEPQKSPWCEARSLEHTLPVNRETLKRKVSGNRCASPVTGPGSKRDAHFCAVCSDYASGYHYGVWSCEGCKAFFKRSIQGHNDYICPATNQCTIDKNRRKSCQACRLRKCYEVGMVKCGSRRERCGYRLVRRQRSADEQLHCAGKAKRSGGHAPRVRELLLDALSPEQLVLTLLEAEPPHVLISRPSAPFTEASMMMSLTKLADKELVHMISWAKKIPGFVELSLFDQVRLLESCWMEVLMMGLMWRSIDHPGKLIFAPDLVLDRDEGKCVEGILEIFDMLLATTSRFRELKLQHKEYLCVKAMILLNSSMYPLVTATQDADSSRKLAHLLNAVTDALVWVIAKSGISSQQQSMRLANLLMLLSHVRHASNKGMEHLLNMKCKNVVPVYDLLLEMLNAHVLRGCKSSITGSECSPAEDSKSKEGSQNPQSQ

As to `Cc1ccccc1S(=O)(=O)O`, the Potency result in assay [1], in [2], in [3], in assay [4], in [5] and in assay [6] was “inactive” throughout. Also, the Potency result in [7], in assay [8], in assay [9], in assay [10] and in [12] was “inactive” throughout. The call in assay [11] and in assay [13] was inactive.

For the compound `COc1cc2c(cc1OC)C(C(C(=O)N(CCc1ccc(OC)c(OC)c1OC)CCc1ccc(OC)c(OC)c1OC)c1ccccc1)=NCC2` (stereo not drawn), the Potency entry in assay [14], in assay [3], in assay [4], in [5], in assay [7] and in [10] was “inactive” each time. Further, the Potency result in assay [12] and in assay [15] was “inactive” each time. The result in assay [11] and in assay [13] was inactive.

Regarding `CCCCCC[C@@H](O)C/C=C\CCCCCCCC(=O)OC`, the Potency entry in [2], in [3], in assay [16], in assay [17], in assay [18] and in assay [5] was “inactive” each time. For the same compound, the Potency entry in assay [6], in assay [7], in [8], in assay [19], in [10] and in assay [15] was “inactive” throughout. Moreover, the result in assay [11] and in assay [13] was inactive.

On to `NS(=O)(=O)c1ccc(N2CCCCS2(=O)=O)cc1`, for which the Potency entry in assay [2], in [3], in assay [16], in assay [4], in assay [17] and in assay [18] was “inactive” throughout. Besides, the Potency entry in assay [5], in assay [7], in assay [8], in assay [9], in [19] and in assay [10] was “inactive” each time. For the same compound, the Potency result in [12] was “inactive”. In addition, the compound was called inactive in assay [11] and in [13].

In the case of `Clc1ccc2c(c1)CCc1cccnc1C2=C1CCNCC1`, the Potency in assay [3] was 33.5 µM (active); in [4], 18.8 µM (active); in assay [5] it was 26.6 µM (active); in assay [9], 21.1 µM (active). The Potency entry in assay [17], in assay [18], in assay [6] and in [12] was “inactive” each time. Besides, the call in assay [11] was inactive.

`O=C(O)c1nc(Cl)c(Cl)c(Cl)c1Cl`: the Potency result in [2], in assay [4], in assay [18], in [5], in [9] and in [19] was “inactive” each time. In addition, the Potency entry in assay [10] and in [15] was “inactive” throughout. In addition, the result in assay [11] and in assay [13] was inactive.

As to `O=C(O)C1(C(=O)O)CCC1.[NH2-].[NH2-].[Pt+2]`, the Potency entry in [2], in assay [3], in assay [17], in assay [18], in assay [5] and in assay [6] was “inactive” in each case. Moreover, the Potency entry in assay [7], in [8], in [9], in [19], in [10] and in assay [15] was “inactive” each time. Also, the call in assay [11] and in assay [13] was inactive.

For the compound `Cc1ccc(C(=O)Oc2ccc(C(O)CNC(C)(C)C)cc2OC(=O)c2ccc(C)cc2)cc1` (stereo not drawn), the results for the Potency in assay [3] and in assay [18] were 26.6 µM (active) and 0.0362 µM (active), respectively. Besides, the Potency result in assay [17], in [5], in assay [6], in [7], in assay [8] and in assay [9] was “inactive” each time. For the same compound, the Potency result in [19], in assay [10] and in assay [15] was “inactive” throughout. Further, the result in assay [11] and in assay [13] was inactive.

Regarding `CCN(CC)CCNc1ccc(CNC=O)c2sc3ccc(OC)cc3c(=O)c12`, the Potency was 8.63 µM (active) in [3]; 8.63 µM (active) in [4]; 13.7 µM (active) in [6]; 24.3 µM (active) in assay [9]; 27.3 µM (active) in assay [19]. The Potency entry in [17], in assay [7], in assay [10], in [12] and in [15] was “inactive” throughout. The outcome in assay [11] and in assay [13] was inactive.

Take `CO[C@@H]1[C@H](OC(=O)/C=C/C=C/C=C/C=C/C(=O)O)CC[C@]2(CO2)[C@H]1[C@@]1(C)O[C@@H]1CC=C(C)C`: the Potency result in [3], in [4], in [17], in assay [5], in [6] and in assay [7] was “inactive” throughout. Also, the Potency result in [8], in assay [9], in [19], in [12] and in [15] was “inactive” throughout. Also, the compound was called inactive in [11] and in assay [13].

`CC[N+]1(CC)CCC(=C(c2ccccc2)c2ccccc2)C1C` (stereo not drawn): the Potency entry in [3], in assay [4], in [18], in [5], in [6] and in [7] was “inactive” in each case. In addition, the Potency result in assay [9], in assay [19] and in [12] was “inactive” in each case. For the same compound, the compound was called inactive in assay [11].
